# D2 PAM-1: potentiates the human D2 dopamine receptor allosterically | P14416 | DiscoveRx D2 beta-arrestin cells, luminescence, 90 min; 100% = 57 uM dopamine signal | potentiation, % (test concentration not listed) | 0.23% of 360,000 active; in the data active = potentiation above about 50%; inconclusive = mostly about 30% to 49%
# Target sequence (P14416 whole entry, looked up): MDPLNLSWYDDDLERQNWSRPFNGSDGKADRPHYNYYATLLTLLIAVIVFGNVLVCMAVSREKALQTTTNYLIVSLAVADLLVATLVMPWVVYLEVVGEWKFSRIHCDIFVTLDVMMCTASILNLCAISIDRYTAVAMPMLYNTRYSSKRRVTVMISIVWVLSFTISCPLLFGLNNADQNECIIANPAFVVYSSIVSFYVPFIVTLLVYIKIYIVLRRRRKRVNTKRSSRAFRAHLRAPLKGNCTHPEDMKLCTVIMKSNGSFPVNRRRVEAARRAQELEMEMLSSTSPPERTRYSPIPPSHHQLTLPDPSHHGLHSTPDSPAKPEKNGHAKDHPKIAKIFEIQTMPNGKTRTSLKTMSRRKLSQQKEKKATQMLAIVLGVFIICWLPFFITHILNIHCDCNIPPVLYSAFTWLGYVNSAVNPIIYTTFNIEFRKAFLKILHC
#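 PathHunter D2 cells, attached overnight at 37 deg C, received compound in DMSO plus dopamine at EC20 (50 nM final) for 90 min at 37 deg C. Beta-arrestin recruitment was read as luminescence after 1 h with detection reagent at ambient temperature.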
# D2 ag-1: activates the human D2 dopamine receptor. 0.53% of 340,000 active. P14416. HEK293 T-REx D2 cells, calcium flux agonist mode. AID 485358. activation, % at 2 µM;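 active = activation over 3 SD above normal in the single-dose calcium agonist read, cut at about 30% in these data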
#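 In this primary screen, compounds producing a positive calcium signal within 180 s of addition to tetracycline-induced, force-coupled HEK293 Trex D2 cells are flagged; cells are dye-loaded with a no-wash calcium kit beforehand.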
# D2 ag-2: activates the human D2 dopamine receptor | P14416 | DiscoveRx PathHunter D2 beta-arrestin, luminescence, 90 min; 100% = 57 uM dopamine signal | activation, % (no concentration beside the values) | 0.084% of 360,000 active | AID 624465; in the data active = activation above about 40%; inconclusive = between about 15% and that limit
#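 Agonist mode: compounds alone added to overnight-plated D2 PathHunter cells for 90 min at 37 C, with 57 uM final dopamine (EC100) defining full response. Beta-arrestin recruitment detected by chemiluminescent reagent, read after 1 h at ambient temperature.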
# D2 PAM-2: D2 dopamine receptor (human) potentiation; P14416; HEK293 T-REx D2, calcium flux, EC20 dopamine potentiation; potentiation, % at 10 µM; 0.34% of 340,000 active;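 active = potentiation over 3 SD above the plate norm, cut at about 30% in these data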
#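 Tetracycline-induced HEK293 T-REx cells force-coupled to calcium signalling expressed D2; compounds were pin-added after a 10 s baseline, read kinetically 180 s, then an EC20 dopamine challenge followed with a further 180 s calcium read.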
# D2 antag: antagonists of human D2 dopamine receptor; HEK293 TREx D2 cells, calcium flux, dopamine EC80; inhibition, % at 10 µM; 2% of 340,000 active; AID 485344; in the data active = inhibition above about 30%; inactive = below that, where a call was filed
#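 Dopamine at EC80 is the agonist stimulus; test compounds precede it by 180 s. Calcium flux read kinetically in a force-coupled, inducible HEK293 T-REx D2 cell line.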
# D3 arrestin ag: D3 receptor agonism confirmed, beta-arrestin readout | shares compounds with D2 ag-1 | DiscoveRx D3 beta-arrestin cells, luminescence, 90 min | Potency, µM (highest dose often 76.9 µM), most hits filed as activators | 4% of 2,300 active; also: nearly all actives have a fitted effect of over 70% in size
# D2 ag-3: activates human D2 dopamine receptor in D3 counterscreen. shares compounds with D2 ag-1. DiscoveRx PathHunter D2 beta-arrestin, luminescence, 90 min; response scale: percent relative to full dopamine signal. Potency, µM (top dose mostly 76.9 µM), hits mostly activators. 5.9% of 2,300 active. AID 720507; also: nearly all actives have a fitted effect of over 70% in size
# A number is an active result; . = inactive; ? = inconclusive; / = no result shown. A selection: hits, their analogues and other compounds. The true share with any hit is near 2.4%. Unless noted, calls follow the shape of the dose curve; as a rule, active = well fitted activation curve with a large enough effect; inconclusive = small, poorly fitted or top-dose-only effect; inactive = flat fitted curve, though single readings scatter.
SMILES,D2 PAM-1,D2 ag-1,D2 ag-2,D2 PAM-2,D2 antag,D3 arrestin ag,D2 ag-3
C/C(=N\NC(=O)c1nnn(-c2nonc2N)c1-c1ccc2c(c1)OCO2)c1ccc(C)cc1,.,.,.,.,.,.,.
COCCNC(=S)Nc1cc2oc3ccccc3c2cc1OC,.,57,.,.,30,.,.
COc1ccc(NC(=S)N(CCCN2CCC(C)CC2)Cc2cccs2)cc1Cl,.,.,.,.,.,/,/
COC(=O)CSc1nnc(COc2ccc3ccccc3c2)o1,.,.,.,.,.,/,/
COC(=O)C1CCN(Cc2ccc(C)cc2)CC1,.,75,?,.,69,.,?
COc1ccc(N(CC(=O)NCCOc2ccccc2)S(=O)(=O)c2ccc(C)cc2)cc1,.,.,.,.,.,.,.
CCCSCCCNC(=O)C1CCN(c2nc3ccccc3nc2C(F)(F)F)CC1,/,.,/,.,/,/,/
O=C(CC1NCCc2ccccc21)Nc1ccc(Oc2ccccc2)cc1 (centres undefined),.,68,.,.,60,.,.
COc1cccc(CN2CCN(c3ncccn3)CC2)c1,.,93,55,.,95,?,0.63µM
Cc1ccccc1N1CC(c2nc3ccccc3n2Cc2ccc(Br)cc2)CC1=O (centres undefined),/,.,/,.,/,/,/
COc1ccc(CCNC(=O)CCn2c(=O)c3ccccc3n(Cc3cc(C)ccc3C)c2=O)cc1OC,/,.,/,.,/,/,/
O=C(CCC(=O)N1CCOCC1)NCCc1ccccc1,.,.,.,.,.,.,.
CCc1ccc(-n2nc(C)c3c(C)cc(=O)n(CC(=O)Nc4ccc(C(C)=O)cc4)c32)cc1,/,.,/,.,/,/,/
CCCN1CCc2c(sc(NC(=S)NC(=O)c3ccccc3)c2C#N)C1,.,77,.,.,78,.,.
O=C(CSC1=NS(=O)(=O)c2cc(Cl)ccc2N1)NCCc1ccccc1,.,41,.,.,.,.,.
Cn1c(SCC2CCCO2)nnc1-c1ccncc1 (centres undefined),.,.,.,.,.,/,/
Nc1ccc(C2=Nc3cccc4cccc(c34)N2)cc1,.,.,?,.,.,/,/
CC(OC(=O)c1ccc(-n2cnnn2)cc1)C(=O)Nc1ccccc1[N+](=O)[O-] (centres undefined),.,.,.,.,.,.,.
COc1cccc(OCC(O)CN2CCN(c3ccccn3)CC2)c1 (centres undefined),.,73,?,.,91,?,3.5µM
CCOc1ccc(NC(=O)CCN2CCN(c3ccccc3)CC2)cc1,.,98,?,.,83,?,?
CN1C/C(=C\c2ccc(N3CCOCC3)cc2)C(=O)/C(=C/c2ccc(N3CCOCC3)cc2)C1,.,.,.,.,.,.,.
Cc1onc(-c2ccccc2)c1C(=O)NNC(=S)NC(=O)c1ccc(Br)cc1,.,46,.,.,36,.,.
COc1cccc(NC(=O)CN(C)C(=O)C(Sc2ccccc2)c2ccccc2)c1 (centres undefined),.,.,.,.,.,.,.
CC(C)(C)c1ccc(OCC(=O)NNC(=O)C2CCCO2)cc1 (centres undefined),.,.,.,.,.,/,/
COc1ccc2[nH]c(=O)c(CN(CCc3ccccc3)Cc3nnnn3CC3CCCO3)cc2c1 (centres undefined),.,.,.,.,.,?,.
CCOC(=O)c1cnc2ccccc2c1Nc1cccc(OC)c1,/,.,/,.,/,/,/
N#CC1=C(N)Oc2ccccc2C12C(=O)Nc1n[nH]c(-c3ccccc3)c12 (centres undefined),.,.,.,.,.,/,/
COc1ccc(OC2C(=O)N(c3ccc(C)c(C)c3)C2c2ccc(OC)c(OC)c2)cc1 (centres undefined),.,54,.,.,.,.,.
Cn1nc(C(F)(F)F)c(C#N)c1N1CCN(c2ccccn2)CC1,.,.,.,.,.,.,.
